The panel holds about 83,000 compounds, 20% with a hit somewhere; the sample as a whole holds those more often.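 The endpoint reported here, percent growth, reads 100 for growth as untreated, 0 for no net growth and -100 for all cells dead.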 A number with no mark means an inactive call. The source made the active and inactive calls. How the source made its calls: active means growth percent below 10; inactive means the rest.

Some test systems named below: SR leukemia; RPMI-8226 leukemia; OVCAR-8 ovarian; OVCAR-5 ovarian; OVCAR-4 ovarian; SK-OV-3 ovarian; IGROV1 ovarian; OVCAR-3 ovarian; HS 578T breast; NCI/ADR-RES ovarian.
Common to all, as to test: NCI-60 one-dose screen, 48 h (100 = growth as untreated, 0 = no growth, -100 = all killed)
What all share (conditions): 10 µM unless noted

As to `N=C(N)c1ccc(-c2ccc(-c3ccc(Cl)cc3)s2)nc1`, the growth is 1.7% (active) in the assay with SR leukemia; -24.6% (active) in the assay on RPMI-8226 leukemia; -31% (active) in the assay on OVCAR-8 ovarian; -28% (active) with OVCAR-5 ovarian; 18.1% in the assay on OVCAR-4 ovarian; 86.7% in the assay on SK-OV-3 ovarian. For the same molecule, the growth in the assay on IGROV1 ovarian is -79.2% (active); in the assay with OVCAR-3 ovarian, -93% (active); in the assay on HS 578T breast, 67.5%; with NCI/ADR-RES ovarian, 67.4%.
With `CCn1c(SCC(=O)c2ccc(Br)cc2)nnc1-c1ccncc1`, the growth in the assay with SR leukemia was 98.3%; with RPMI-8226 leukemia it was 103%; in the assay with OVCAR-8 ovarian it was 109%; in the assay with OVCAR-5 ovarian, 108%; in the assay on OVCAR-4 ovarian, 101%; in the assay with SK-OV-3 ovarian it was 118%. Besides, the growth was 115% in the assay on IGROV1 ovarian, 106% with OVCAR-3 ovarian, 105% in the assay with HS 578T breast and 107% in the assay with NCI/ADR-RES ovarian.
Take `O=[N+]([O-])C1C(c2ccccc2)C12c1ccccc1-c1ccccc12` (stereo not given): the growth in the assay on SR leukemia is -14.8% (active); with RPMI-8226 leukemia it was -17.3% (active); with OVCAR-8 ovarian it was -28% (active); in the assay on OVCAR-5 ovarian, 23.9%; in the assay with OVCAR-4 ovarian it was 57.2%; in the assay with SK-OV-3 ovarian, 2.18% (active). Also, the growth in the assay with IGROV1 ovarian was 20.5%; with OVCAR-3 ovarian, -31.2% (active); in the assay with HS 578T breast, 38.6%; in the assay with NCI/ADR-RES ovarian, -27.4% (active).
As to `Fc1ccc(Nc2nc3nonc3nc2Nc2ccc(I)cc2)cc1`, the growth was -4.09% (active) in the assay on SR leukemia; -11.6% (active) in the assay with RPMI-8226 leukemia; 4.01% (active) in the assay on OVCAR-8 ovarian; 37.5% with OVCAR-5 ovarian; 17.8% in the assay with OVCAR-4 ovarian; -24.5% (active) with SK-OV-3 ovarian. For the same molecule, the growth was 23.2% in the assay with IGROV1 ovarian, 9.78% (active) in the assay with OVCAR-3 ovarian, 8.99% (active) in the assay with HS 578T breast and 4.92% (active) in the assay with NCI/ADR-RES ovarian.
Regarding `CCCCCCNC(=O)Oc1ccc(/C(=C(/C)Cc2ccc(OC)cc2)c2ccc(OCCCN(C)C)cc2)cc1`, the growth with SR leukemia was -53.3% (active); in the assay with RPMI-8226 leukemia, -20.4% (active); with OVCAR-8 ovarian, 13.3%; with OVCAR-5 ovarian, 85.3%; with OVCAR-4 ovarian it was 60.7%; with SK-OV-3 ovarian it was 88.4%. The growth with IGROV1 ovarian was 41.6%; in the assay on OVCAR-3 ovarian, 55.9%; in the assay on HS 578T breast it was 52.9%; with NCI/ADR-RES ovarian, 67.5%.
With `O=C1/C(=C/c2ccc(F)cc2)COc2ccc(O)c(O)c21`, the growth with SR leukemia was 18.9%; in the assay on RPMI-8226 leukemia, -2.78% (active); in the assay with OVCAR-8 ovarian, 6.23% (active); with OVCAR-5 ovarian, 1.54% (active); in the assay with OVCAR-4 ovarian it was 43%; with SK-OV-3 ovarian, 69.1%. In addition, the growth in the assay with IGROV1 ovarian is -21.8% (active); in the assay with OVCAR-3 ovarian it was -2.58% (active); with HS 578T breast, 21.5%; with NCI/ADR-RES ovarian it was 1.04% (active).
Consider `S=C(Nc1ccc(-c2nc(N3CCOCC3)c3cccn3n2)cc1)Nc1cccnc1`, for which the growth in the assay on SR leukemia is 36.7%; with RPMI-8226 leukemia, 19%; with OVCAR-8 ovarian it was 14.8%; in the assay on OVCAR-5 ovarian, 35.2%; in the assay on OVCAR-4 ovarian, 43.2%; with SK-OV-3 ovarian, 21.5%. The growth with IGROV1 ovarian is 11%; with OVCAR-3 ovarian, 39.6%; with HS 578T breast, 12.8%; in the assay with NCI/ADR-RES ovarian, 26.3%.
For the molecule `COc1cccc(CNc2ncnc3c2ncn3C2OC(CO)C(O)C2O)c1O` (stereo not given), the growth in the assay with SR leukemia is -9.69% (active); in the assay on RPMI-8226 leukemia, -28.5% (active); with OVCAR-8 ovarian it was 6.83% (active); in the assay on OVCAR-5 ovarian, 9.68% (active); in the assay on OVCAR-4 ovarian, 11.3%; in the assay with SK-OV-3 ovarian, -61.5% (active). Further, the growth with IGROV1 ovarian is -23.4% (active); in the assay with OVCAR-3 ovarian, -0.409% (active); in the assay on HS 578T breast, -27% (active); with NCI/ADR-RES ovarian, 2.34% (active).
As to `CCCCCCCCn1ccc2cc(NC(=O)Cn3cc(CN4CCCCC4)nn3)ccc21`, the growth is 5.39% (active) in the assay with SR leukemia; -59.2% (active) in the assay on RPMI-8226 leukemia; 42% in the assay with OVCAR-8 ovarian; 73.7% in the assay with OVCAR-5 ovarian; 59.1% in the assay on OVCAR-4 ovarian; 67.5% in the assay with SK-OV-3 ovarian. Besides, the growth is 45.5% in the assay on IGROV1 ovarian, 26% in the assay on OVCAR-3 ovarian, 41.5% in the assay on HS 578T breast and 72.7% in the assay with NCI/ADR-RES ovarian.
In the case of `COC(=O)c1c2c(c(C)[n+]([O-])c1C)C(=O)C(NCc1ccc(Cl)cc1)=CC2=O`, the growth in the assay on SR leukemia is 48.6%; with RPMI-8226 leukemia it was 69.8%; in the assay with OVCAR-8 ovarian it was 33.1%; in the assay on OVCAR-5 ovarian, 97.3%; in the assay on OVCAR-4 ovarian, 36.6%; in the assay on SK-OV-3 ovarian, 95.8%. Also, the growth is 61.2% in the assay on IGROV1 ovarian, -7.64% (active) in the assay with OVCAR-3 ovarian, 92.2% with HS 578T breast and 54.8% in the assay on NCI/ADR-RES ovarian.
Consider `O=C(c1ccc(-c2nc(CSc3nc4ccccc4s3)no2)cc1)N1CCSCC1`, for which the growth is 43% with SR leukemia; 47.2% in the assay with RPMI-8226 leukemia; 43% with OVCAR-8 ovarian; 117% with OVCAR-5 ovarian; 69.5% in the assay with OVCAR-4 ovarian; 72.6% with SK-OV-3 ovarian. Moreover, the growth is 77.6% in the assay on IGROV1 ovarian, 78.8% in the assay with OVCAR-3 ovarian, 106% with HS 578T breast and 52.7% in the assay with NCI/ADR-RES ovarian.
Regarding `N#C/C(=C/c1ccc([N+](=O)[O-])cc1)n1nnc2cc(F)c(F)cc21`, the growth with SR leukemia is 2.33% (active); in the assay on RPMI-8226 leukemia, -18.7% (active); with OVCAR-8 ovarian, 37.5%; in the assay with OVCAR-5 ovarian, 108%; in the assay on OVCAR-4 ovarian it was 86.5%; in the assay on SK-OV-3 ovarian it was 116%. Moreover, the growth in the assay on IGROV1 ovarian was 73.6%; in the assay on OVCAR-3 ovarian, 30.6%; with HS 578T breast, 80.6%; in the assay on NCI/ADR-RES ovarian, 76.2%.
Take `O=C(CSc1nc2sc3c(c2c(=O)n1-c1ccccc1)CCCCC3)N/N=C/c1ccc(F)cc1`: the growth with SR leukemia was 11.3%; with RPMI-8226 leukemia it was 66%; in the assay on OVCAR-8 ovarian, -17.9% (active); in the assay on OVCAR-5 ovarian it was 41.8%; in the assay on OVCAR-4 ovarian it was -47.4% (active); with SK-OV-3 ovarian, 73.4%. In addition, the growth with IGROV1 ovarian was 62.1%; in the assay with OVCAR-3 ovarian, -33.8% (active); in the assay with HS 578T breast, -13.9% (active); with NCI/ADR-RES ovarian, 22.9%.
For the molecule `CO[C@]12C=C/C(=C(/C(=O)OCc3cccnc3)C(=O)CCCCCCCC[C@@]3(OC)C=C/C(=C(/C(=O)OCc4cccnc4)C(=O)CCCCCCCC1)O3)O2`, the growth was -9.1% (active) in the assay on SR leukemia; -9.22% (active) with RPMI-8226 leukemia; 19.9% with OVCAR-8 ovarian; -5.24% (active) in the assay on OVCAR-5 ovarian; 11% in the assay on OVCAR-4 ovarian; 57.4% in the assay with SK-OV-3 ovarian. The growth in the assay with IGROV1 ovarian was 2.68% (active); in the assay with OVCAR-3 ovarian, -19.3% (active); in the assay on HS 578T breast it was 37%; in the assay on NCI/ADR-RES ovarian, 36.3%.

These data come from PubChem BioAssay (NCI).
